# Test results taken from the supplement of paper PMC11417369.
# ± gives the standard deviation of the averaged measurements. Over roughly 25,000 sequences, “ln(normalized median fluorescence intensity)” has its median near 8.6; the highest 2% begin near 10. The list comes from a sample in which the highest values are over-represented; it also holds similar and randomly drawn sequences.
# Tested on: PfAP2-EXP AP2 domain (GST-tagged)
# Test: gcPBM binding intensity (ln(normalized median fluorescence intensity)); higher = stronger DNA binding
# Outline: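 DNA-binding domains from P. falciparum, fused to GST and produced in E. coli, were put on an Agilent 4 × 180k double-stranded probe array for 1 h in 1× PBS holding 1% milk, 0.2 mg/ml BSA, 0.5% salmon testes DNA and 0.03% Triton X-100. Probes were primer-extended, 36 bp long and drawn from intergenic genomic regions, with negative controls included. After Alexa488 anti-GST antibody detection and a 488 nm scan, binding intensity was set as the highest Masliner-normalised natural-log median intensity across replicate spots of either probe orientation.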
row,Sequence,gcPBM binding intensity (ln)
1,ACTAAAAGATATATAATTTCTTTCTTATTTATTTTT [CACACA_negctrl_site842],8.1 ± 0.35
2,ATATATATATATAGTTGTACTTAATTTTATATGTTA [XGTACX_site5256],10.2 ± 0.15
3,AATATATCATAATGATGTACAAGTAAAACCGTTACA [XGTACX_site4280],8.74 ± 0.52
4,ATAATTAATGATGTATGTACGGAATTTATATATTTG [XGTACX_site5685],8.4 ± 0.33
5,ATTTTGCCTGACCCATGTACATATTATTTTTTGCAT [XGTACX_site2258],9.41 ± 0.4
6,ATGTTTATTTATTTATGTACTTATATATTTATATAT [XGTACX_site7924],8.78 ± 0.34
7,CAAACAAATATATGTTGTACTTATTATATATACATA [XGTACX_site2998],8.38 ± 0.33
8,CATTTATATATATACACACACACAAAAAAAAAAAAA [CACACA_site2645],8.44 ± 0.49
9,GTAAGAAACAGACACACACACATATAAATATAAATA [CACACA_site6515],8.77 ± 0.64
10,ATATTCAATATATTATGTACACATATATGAGGATAT [XGTACX_site7019],8.65 ± 0.41
11,TATATATATATATGTTGTACATATTTAAATGTTTAT [XGTACX_site5437],10.2 ± 0.2
12,TTAATATTAATTATATGTACATATAATATATATATA [XGTACX_site1757],9.18 ± 0.13
13,AAAATATATATGTATGTTTATATGTTTATATATATT [XGTACX_negctrl_site337],8.18 ± 0.49
14,AAAATAATTGTTTACACACCCATTTGTAATTTTACC [CACACA_site3614],8.54 ± 0.37
15,ATTATATATACATATACACACATACGTACATACATA [CACACA_site9194],8.8 ± 0.4
16,ACACACATATATACATGTACATATATATATATATAT [XGTACX_site451],10.1 ± 0.3
17,ACAATAAAATATGGCACACATATATATATATATTTA [CACACA_site3],8.43 ± 0.34
18,AATTTTAATTATATCACACATAATATATACCAAAAA [CACACA_site6011],8.51 ± 0.38
19,TGTATAATCATATATACACACACATATATATATATA [CACACA_site8674],10.1 ± 0.24
20,ATATCACATATATATATATATATATATATATATATA [XGTACX_negctrl_site463],9.95 ± 0.61
21,TCAAAAATGAGTTACACACACACATATATATATATA [CACACA_site2229],10.2 ± 0.47
22,TAATATACATATATATGTACATATATATATATATAT [XGTACX_site2684],9.93 ± 0.35
23,AAAAAAAAAAGACACACACACATATAAATATAAATA [CACACA_site6899],8.75 ± 0.38

row,Sequence,gcPBM binding intensity (ln)
1,ATTGTGTTAATAAAATGTACATTTTCTCTACTTTAA [XGTACX_site1199],8.8 ± 0.35
2,TACAAGCCCAATTCAAGTACATATATATATATATAT [XGTACX_site5569],10.2 ± 0.44
3,AGAATATTTATATGATGTACTTATATATATATATAT [XGTACX_site3021],9.97 ± 0.47
4,AAAAAAATCACATAAAATACTTTATTTTATATTATA [GTGCAC_negctrl_site372],7.89 ± 0.36
5,AGTATACATATATATACACACATATATATATATATA [CACACA_site300],10.2 ± 0.34
6,ATTTTCATGATAAAGGTGCAATTATTTTTATAAGAA,8.74 ± 0.13
7,ATAAAATAAAATTGGTGTACTTTTGATAAAATAAAA [XGTACX_site4264],8.24 ± 0.28
8,TAGATACATAAACACACACACACATACATATATACA [CACACA_site9139],8.68 ± 0.6
9,AAATTATAATATAATACACACATAAAAAAAAAATCA [CACACA_site3634],8.6 ± 0.43
10,GGAACAAATAATATCACACATATATATATATATATA [CACACA_site5670],10.3 ± 0.23
11,AAATAATATATGAATGCACACAGTAAAAATTAAAGA [CACACA_site2252],8.94 ± 0.35
12,TTTTTATTTGGTTGTGTACACATATATATATATATA [CACACA_site5844],10.2 ± 0.3
13,AGTATACTCGGACACACACACACATATATATATATA [CACACA_site5031],10.3 ± 0.2
14,TACATTTAAAAAAAAACACACATATATATATATATA [CACACA_site2535],10.3 ± 0.33
15,AATATATACATACATACATGCATACATATATATAAC [TGCATGCA_site371],8.73 ± 0.23
16,TATATATATATATATACACACATACAGATATATATT [CACACA_site4629],10.2 ± 0.36
17,TAAAAAATATACATTCGTACATATATATTATATATA [XGTACX_site7918],8.12 ± 0.25
18,TTTTTTAATTAATTACCTTTGAATGTGTATTAGGAC [GTGCAC_negctrl_site651],8.49 ± 0.26
19,AAAATACAATTTCTAGCACACAAAATATTATTATAA [CACACA_site9056],8.34 ± 0.37
20,CACAGACACGGACACACACACATATATATATATATA [CACACA_site5248],10.2 ± 0.26
21,ATATATATATATATATGTACACATATATATACTCAC [XGTACX_site8043],10 ± 0.4
22,TATAAATAGATATATACACACTTGTGCAGAATATTA [CACACA_site7112],8.63 ± 0.25
23,ATATATATATATATATGTACATATGTTAGGATCAAA [XGTACX_site8626],10.2 ± 0.33

row,Sequence,gcPBM binding intensity (ln)
1,TAATATCTACATATATGTACATATATATATATATAT [XGTACX_site7979],9.94 ± 0.4
2,TATACATATTATATATGTACACATATTATATGTATA [XGTACX_site5851],8.27 ± 0.15
3,TTTTTTTTTCGCTTTTGTACACATTTTATAGAACAG [XGTACX_site2416],8.87 ± 0.46
4,TATCTGTAAATGGACACACACATATATATATATATA [CACACA_site5926],10.2 ± 0.2
5,ATTACATGATATATCACACACACATATAGATATATA [CACACA_site7352],8.65 ± 0.44
6,ATTTTTTTTCTTTTTTTTTTACATTTTTTTCTTTTT [CACACA_negctrl_site1289],8.51 ± 0.45
7,TATATATATATATATACATGCATATATATAATATAT [TGCATGCA_site763],10.1 ± 0.52
8,TTACGATTATACAAAAGTACATGTATTACACAATAT [XGTACX_site5138],8.6 ± 0.33
9,TTTCTTTTACATATTTGTACATATATAAATTTATAT [XGTACX_site1787],8.91 ± 0.35
10,AACAGACATAGACACACACACATATATTTATTTATA [CACACA_site7571],8.64 ± 0.4
11,AAGTATTTTTTTACATGTACATATATATATATATAT [XGTACX_site5065],10.2 ± 0.26
12,AACATTATAGGACACACACACACATATATATATATA [CACACA_site4721],10.3 ± 0.13
13,ATAAAAATGGTGTTAACACACACATATATATATATA [CACACA_site8089],10.1 ± 0.38
14,GTATAATAAATGATAGCACACATATGTACTTATATA [CACACA_site8188],8.57 ± 0.25
15,TAATATTGACTATATACACACATATAAATATAAATA [CACACA_site6414],8.4 ± 0.33
16,ATATATATATATATATGTACATATGTATGTGTTTGT [XGTACX_site397],9.93 ± 0.42
17,CATACATACAGACACACACACATATATATATATATA [CACACA_site2920],10.1 ± 0.35
18,CATAAACTTTATAACACACACTTATAAATATAAATA [CACACA_site6646],8.41 ± 0.4
19,TAAAAAAAAAAAAAAAGTACACACATACATATAAAT [XGTACX_site3752],8.61 ± 0.44
20,ATTTTGTTATGAAACACACACATATATATATATATA [CACACA_site3650],10.2 ± 0.18
21,TATAATATAAAATATGCACACATTGGAATGGGAGAA [CACACA_site3746],8.97 ± 0.35
22,GCGTTATTAAATAATTCACACACATATATATATATA [CACACA_site8711],10 ± 0.38
23,TATATATATAATATATGTACATATTAATTATGTATA [XGTACX_site5366],8.79 ± 0.13

row,Sequence,gcPBM binding intensity (ln)
1,AGGATATGCAGACACACACACATATATATATATATA [CACACA_site2201],10.3 ± 0.41
2,TATAAAAATAATATTACACACATGTAAAATGCCCGT [CACACA_site7522],8.49 ± 0.31
3,AATATTCAATATAAAGTGCATTATTGTGGACCTAAT,8.77 ± 0.099
4,TTGTTAATATATATATGTACTTATTTATTTATTTAT [XGTACX_site2274],8.51 ± 0.35
5,TTATTATATTAAAAGAGGACACATTTATTTTTTTTT [XGTACX_site1241],8.09 ± 0.53
6,TAAGTTTTGTTTTTTTGTACTCATTCATACTATCAT [XGTACX_site3638],8.87 ± 0.49
7,TAAAATGTAATCTGAACACACATATTTTTTTAATAT [CACACA_site1768],8.12 ± 0.52
8,TTTATATGTATTAAGTGTACACATATAATGTATTTT [XGTACX_site16],8.71 ± 0.014
9,CAAACCCACCAACACACACACACAAAAATGATTAAA [CACACA_site2432],8.49 ± 0.68
10,TATATTTATACAATATGTACATATTATATATATATA [XGTACX_site3098],9.57 ± 0.26
11,TTCTTTTTAATTAATACACACACACCCATATATATA [CACACA_site8719],8.83 ± 0.42
12,TATATATATATAAGCACACAAACAAAAAAAATTATA [CACACA_site3897],9.74 ± 0.27
13,ATAAAAAATTTAAGTATTTTTTACAAACCTATAAAT [GTGCAC_negctrl_site51],8.18 ± 0.38
14,ATATATATTATGTGTGTGCACTTTTGTTATTATTAT,9 ± 0.33
15,CATATATACGCATACACACACACACCCACACCCACA [CACACA_site1725],8.79 ± 0.52
16,TATATATATATATATATACACACTTGTGCAGAATAT [CACACA_site2216],10.2 ± 0.41
17,AATAAATAAATATATTGTACATATATATATATATAT [XGTACX_site8627],10.2 ± 0.4
18,TGAATAATATACATACGTACATACATATATATAATA [XGTACX_site1302],8.32 ± 0.3
19,TATAGCATAAATATGTGTACATATTTATATGATATT [XGTACX_site6333],8.37 ± 0.28
20,AACATATACACGAACACACACACATATATATATATA [CACACA_site502],10.1 ± 0.38
